Most compounds without a hit are left out; they make up all but 4.3% or so of the library.
HSF1 inhib – HSF1 inhibition. NIH3T3-HGL HSE-luciferase, MG132-induced, luminescence 8 h; stronger effect = lower value. activity change, negative = inhibition, % at 7.5 µM (by protocol). 300,000 tested, 0.77% active. AID 2098;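 active means more than half of replicate wells show activity change below -50%, luminescence cut by over half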;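 further: luciferase reports HSF-1 transcriptional activity via heat shock element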
MITF TRPM1 HTS – increases MITF-driven TRPM1 promoter luciferase signal | SK-MEL-5 TRPM1-promoter luciferase, 24 h; % of positive control, neutral wells = 0 | activation, % at 12.5 µM | 300,000 tested, 0.75% active;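 active means mean activation of at least 80% with every replicate also reaching 80%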
Wnt act – Wnt/beta-catenin pathway activation. Wnt/beta-catenin reporter cell assay, activator, plate reader. activation, % at 9.35 µM. 300,000 tested, 1.2% active. AID 743398; in the data active means activation above about 30%, passing the limit was not always enough
SMARCA2 activ – activators of SMARCA2 function | MG213 cells, MMTV-luciferase reporter, dexamethasone, overnight | activation, % at 9.1 µM | 370,000 tested, 1% active | AID 652017; in the data active means activation above about 7.8%
HSF-1 act – increases HSF-1 driven luciferase reporter signal. activation, % at 9 µM. AID 504408. NIH3T3-HGL HSF-1 luciferase reporter, MG132, 8 h; 100% = twice DMSO control signal. 300,000 tested, 1.7% active;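 active means mean replicate activation of at least 50% with a set share of replicates each reaching 50%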
esBAF inh – inhibitors of esBAF chromatin remodeling in mouse ES cells; Bmi1-luciferase knock-in reporter, 24 h; 100% = twice the neutral-well signal; 350,000 tested, 2% active; reporter increase, % at 12.5 µM; in the data active means activation above about 40%;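 further: a rise in the Bmi1 reporter signal indicates esBAF inhibition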
Each line names hits and unclear results; the compound was inactive in the other large screens.

COC(=O)[C@H]1[C@H](CO)[C@H]2Cn3c(ccc(-c4cccnc4)c3=O)[C@@H]1N2CCc1ccccc1	none (no result: HSF1 inhib, MITF TRPM1 HTS, Wnt act, SMARCA2 activ, HSF-1 act)
Cc1ccc(OCCOc2cccc(C=C3C(=O)NC(=O)NC3=O)c2)cc1	Wnt act 36.7
CCC(=O)N1[C@@H]2Cn3c(ccc(-c4cccc(F)c4)c3=O)[C@H]1[C@@H](C(=O)OC)[C@@H]2CO	none (no result: HSF1 inhib, MITF TRPM1 HTS, Wnt act, SMARCA2 activ, HSF-1 act)
O=C1NC(=S)NC(=O)C1=Cc1cccn1-c1ccc(O)cc1	HSF-1 act 153.8 (no result: esBAF inh)
COc1cc(O)cc2c1C(=O)OC(C)CCCC(=O)CCC/C=C\2 (stereo not given)	HSF-1 act 107.2
Cn1c2ccccc2c2cnn(CC(=O)N3CCC4(CC3)OCCO4)c(=O)c21	HSF1 inhib -56.1 (no result: MITF TRPM1 HTS, Wnt act, SMARCA2 activ, esBAF inh)
Cc1nc2c(c(C)nn2-c2ccccc2)c(C)c1CCC(=O)N1CCC2(CC1)OCCO2	esBAF inh 54.7 (no result: Wnt act, SMARCA2 activ)
COc1ccc(C(C)=O)cc1CC(C(=O)c1ccccc1)N(C)C (stereo not given)	esBAF inh 41.3
N#CCCn1cc(C(=O)Nc2ccc([N+](=O)[O-])cc2)c(-c2ccccc2)n1	HSF1 inhib -71.1 (no result: esBAF inh)
C=CCn1c(O)c(C(C)=NCc2ccco2)c(=O)[nH]c1=O	none
CCn1c(O)c(C=Nc2ccc(N3CCOCC3)c(Br)c2)c(=O)n(CC)c1=S	HSF1 inhib -67.0
O=C(Cn1ncc2c3ccccc3n(Cc3cccc(Cl)c3)c2c1=O)N1CCC2(CC1)OCCO2	none (no result: Wnt act)
CCn1c(O)c(C=Nc2ccc(N3CCOCC3)cc2)c(=O)n(CC)c1=S	none (no result: MITF TRPM1 HTS)
CCCCn1c(O)c(C(C)=NCc2ccco2)c(=O)[nH]c1=O	Wnt act 45.1 (no result: MITF TRPM1 HTS)
COc1ccc(-c2cc(=Nc3ccccc3)c3cc(C)ccc3o2)cc1	HSF-1 act 66.3 (no result: esBAF inh)
Cc1nc2c(-c3ccccc3)c(C)nn2c(C)c1CCC(=O)N1CCC2(CC1)OCCO2	none (no result: MITF TRPM1 HTS)
CCOC(=O)c1ccc(N2C(=O)CC(N3CC=C(c4ccc(F)cc4)CC3)C2=O)cc1 (stereo not given)	none (no result: MITF TRPM1 HTS, Wnt act)
COc1ccc(C2CN(C)CC2C(=O)c2ccc(F)cc2)cc1Cl (stereo not given)	none (no result: esBAF inh)
C=CCn1c(O)c(C(CC)=NCc2ccco2)c(=O)[nH]c1=O	HSF-1 act 66.3
C[N+]1(CC2COC(c3ccco3)O2)CCCCC1 (stereo not given)	HSF1 inhib -66.4 (no result: esBAF inh)
COc1ccc(-n2c(-c3ccc(C)cc3)nc3ccccc3c2=O)cc1	none (no result: MITF TRPM1 HTS, esBAF inh)
CCCCn1c(O)c(C(C)=NCc2cccnc2)c(=O)[nH]c1=O	none (no result: MITF TRPM1 HTS, esBAF inh)
Cc1cc(C)cc(OCCOc2cccc(C=C3C(=O)NC(=O)NC3=O)c2)c1	none (no result: MITF TRPM1 HTS)
CCCN1[C@@H]2Cn3c(ccc(-c4cccc(C(=O)N(C)C)c4)c3=O)[C@H]1[C@@H](C(=O)OC)[C@@H]2CO	none (no result: HSF1 inhib, MITF TRPM1 HTS, Wnt act, SMARCA2 activ, HSF-1 act)
COc1ccc(-c2cc(=NCCC(=O)O)c3cc(C)ccc3o2)cc1	MITF TRPM1 HTS 112.5, esBAF inh 68.9
Cc1cccc(S(=O)(=O)N2[C@@H]3Cn4c(ccc(-c5cccc(F)c5)c4=O)[C@H]2[C@@H](C(=O)O)[C@@H]3CO)c1	none (no result: HSF1 inhib, MITF TRPM1 HTS, Wnt act, SMARCA2 activ, HSF-1 act)
CC(=O)OC1CC[C@]2(C#N)[C@H]3CC[C@]4(C)[C@H](C5C=CC(=O)O5)CCC4(O)C3CCC2(O)C1 (stereo not given in full)	SMARCA2 activ 7.8
CCCNC(=O)[C@H]1[C@H](CO)[C@H]2Cn3c(cccc3=O)[C@@H]1N2CCC	none (no result: HSF1 inhib, MITF TRPM1 HTS, Wnt act, SMARCA2 activ, HSF-1 act)
CN1CC(C(=O)c2ccc(F)cc2)C(c2c(F)cccc2Cl)C1 (stereo not given)	HSF-1 act 81.6 (no result: esBAF inh)
Cc1ccc(-n2nc(C)c3c2NC(=O)CSC3c2ccc3c(c2)OCO3)cc1 (stereo not given)	HSF1 inhib -62.7
COC(=O)[C@@H]1[C@@H](CO)[C@@H]2Cn3c(ccc(-c4ccccc4OC)c3=O)[C@H]1N2Cc1ccccc1	none (no result: HSF1 inhib, MITF TRPM1 HTS, Wnt act, SMARCA2 activ, HSF-1 act)
CCCCn1c(=O)c(C=Nc2cccnc2Cl)c(O)n(CCCCl)c1=O	Wnt act 51.3 (no result: HSF1 inhib, HSF-1 act, esBAF inh)
C=CCN1CCc2cccc3c2[C@H]1Cc1ccc(O)c(O)c1-3	HSF-1 act 95.4 (no result: MITF TRPM1 HTS)
COc1ccc(-c2cc(=O)c3c(OC)c(OC)c(OC)cc3o2)cc1	none
O=C1CC(N2CC=C(c3ccc(F)cc3)CC2)C(=O)N1c1ccc(F)cc1 (stereo not given)	HSF1 inhib -70.6 (no result: MITF TRPM1 HTS, Wnt act)
CC=Cc1ccc2n(c1=O)C[C@@H]1[C@@H](CO)[C@H](C(=O)N(C)C)N[C@H]21 (mixture of isomers)	none (no result: HSF1 inhib, MITF TRPM1 HTS, Wnt act, SMARCA2 activ, HSF-1 act)

Bioassay records as filed in PubChem.
